Out of some 2,400 compounds screened, about 220 (9.2%) were called active. This excerpt belongs to a sample that is enriched for actives. Values without a mark were called inactive.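 Rule for the calls: active = signal change above the mean of dofetilide-free buffer controls plus 3 SD, so a positive margin; inactive = the rest.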

95 molecules from PubChem BioAssay AID1839 (Johns Hopkins Ion Channel Center, 2009) can be followed below.

The experiment in a line: thallium signal changes without hERG – cell-based, CHO-K1 parental line, FluxOR thallium flux, counter-screen for hERG block protection project, confirmation (AID 1839).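 Note: compounds applied alone with no dofetilide to cells lacking hERG.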 Conditions: CHO-K1 parental cells, FluxOR thallium flux fluorescence; at 10 µM.
As for `Cc1ccc(NC(=S)c2nc3ccccc3s2)cc1`, the signal change vs control minus 3*SD hit threshold (margin above threshold, higher = more increase) was -24.9%.
The result for `CCOC(=O)/C(C)=N/NC(=O)c1ccc([N+](=O)[O-])cc1` reads -4.1%.
Next, `O=C(NC(=S)Nc1cccnc1)c1cc2ccccc2o1`: -7.1%; `S=c1[nH]c(-c2ccccc2)cn1/N=C/c1cccc2ccccc12`: -17.6%.
On to `CCc1ccc2c(c1)c(N=NC1=NC(=O)CS1)c(O)n2CC`, for which the signal change vs control minus 3*SD hit threshold (margin above threshold, higher = more increase) is 1% (active).
For the molecule `CCc1ccc(NC(=O)C(=O)NNC(=O)c2cccs2)cc1`, the signal change vs control minus 3*SD hit threshold (margin above threshold, higher = more increase) is 18.1% (active).
Next, `Cc1cccc(C(=O)NC(=S)N2CCc3ccccc3C2)c1`: -1.3%; `CCC1(C)Cc2c(sc3nc(SC)[nH]c(=S)c23)CO1` (stereo not given): 48.8% (active); `Oc1c(Cl)cc(Cl)cc1/C=N/c1ncn[nH]1`: -9.1%.
As for `COc1ccc(Cc2c(O)nc(SCC(C)C)[nH]c2=O)cc1`, the signal change vs control minus 3*SD hit threshold (margin above threshold, higher = more increase) was -32.4%.
The result for `Cc1ccc(NC(=S)NC(=O)c2ccc(Br)o2)c(C)c1` reads -19.5%.
The result for `Cc1cccc(/C=C2/S/C(=N/N=C3\CC4CCC3(C)C4(C)C)NC2=O)c1` (stereo not given) reads -12.4%.
Next, `CCCSc1cc(NCCOC(C)=O)c([N+](=O)[O-])c2nonc12`: -28.6%.
Take `O=c1c2cc(Cl)ccc2nc(-c2ccc([N+](=O)[O-])cc2)n1O`: the signal change vs control minus 3*SD hit threshold (margin above threshold, higher = more increase) is 4.5% (active).
Next, `O=C(NC(=S)N1CCCc2ccccc21)c1ccc([N+](=O)[O-])cc1`: -14.7%; `COc1ccccc1C(=O)NNC(=S)NC(=O)c1sc2ccccc2c1Cl`: -27.2%; `c1ccc(CCCNc2ncnc3nc[nH]c23)cc1`: -18.5%.
Next, `O=c1c(-c2cccc3ccccc23)[n+]([O-])c2ccccc2n1O`: -12.8%; `COc1ccc2nc(/N=C/c3c(C)[nH]n(-c4ccc(C)cc4)c3=O)sc2c1`: 62.6% (active); `CCc1ccc(/C=C/C(=O)C2C(=O)c3ccccc3C2=O)cc1`: 15.2% (active).
The result for `CCOc1ccc(N)c(SSc2cc(OCC)ccc2N)c1` reads -32.6%; that for `COc1ccc(-c2csc(NC(=S)NC(=O)c3cccs3)n2)cc1OC`, -41.1%; that for `NC(=O)C1CCN(C(=O)CCC(=O)c2ccc(F)cc2)CC1`, -28.7%.
Consider `O=C(NC(=S)Nc1ccccc1F)c1ccc(Br)o1`, for which the signal change vs control minus 3*SD hit threshold (margin above threshold, higher = more increase) was 23% (active).
The result for `COC(=O)c1sc(NC(=S)NC(=O)c2ccccc2F)nc1C` reads -6.2%.
The result for `CCCCNC(=S)NNC(=O)c1ccc2c(c1)OCO2` reads -29.2%.
The result for `Cc1ccc(N/C=C/C(=O)c2cccs2)cc1` reads -25.9%; that for `O=C1NCCN1Cc1ccccc1F`, -30.6%.
As to `Cc1ccc(/C=C/C(=O)c2ccccc(=O)c2O)cc1C`, the signal change vs control minus 3*SD hit threshold (margin above threshold, higher = more increase) was -20.1%.
The result for `CC(NC(=O)c1ccc(Br)cc1)c1ccc2c(c1)CCCC2` (stereo not given) reads 2.4% (active); that for `O=C(Cc1ccccc1)Nn1c(-c2ccccc2)nc2ccccc2c1=O`, -21.4%.
With `S=c1[nH]c(-c2ccc(Cl)cc2)cs1`, the signal change vs control minus 3*SD hit threshold (margin above threshold, higher = more increase) was 61.6% (active).
The result for `S=c1[nH]c2ccccc2c2ccccc12` reads -25%.
In the case of `O=C(Nc1ccc(-c2csc(Nc3cccc(C(F)(F)F)c3)n2)cc1)c1ccccc1`, the signal change vs control minus 3*SD hit threshold (margin above threshold, higher = more increase) is -35.7%.
Next, `COC(=O)c1ccc(-n2c(C)nc(=O)c(-c3ccccc3)c2C)cc1`: -20.1%; `C/C(=N\NC(=O)c1cc2ccccc2cc1O)c1ccc(C)o1`: 3.3% (active).
The result for `COc1ccc(C(=O)CC(=O)C(=O)Nc2ccc(Cl)cc2)cc1` reads -16.3%.
Next, `Cc1cccc(C(=O)NNC(=S)NC(=O)c2ccccc2)c1`: -45%; `COc1ccc(NC(=O)C(=O)NNC(=O)c2cccs2)c(OC)c1`: -7.2%; `CCC1=NN(C(=O)c2ccc(Cl)cc2)C(O)(c2ccccc2)C1` (stereo not given): -32.2%.
For the molecule `Cc1ccc(OCCC(=O)OC(C)C(=O)NC2CC2)cc1` (stereo not given), the signal change vs control minus 3*SD hit threshold (margin above threshold, higher = more increase) is -26.5%.
The result for `Cc1cccc(OCC(=O)NC2CCCc3ccccc32)c1C` (stereo not given) reads -39.9%; that for `CC1=CCC[C@@H]2[C@@](C)(CC/C(C)=C/C(=O)O)[C@H](C)CC[C@@]12C`, 7.9% (active).
Next, `O=C(Nc1nnc(-c2ccc3c(c2)CCCC3)o1)c1ccc(Cl)cc1Cl`: -21.2%.
On to `CC1CCN(C(=S)NC(=O)c2ccc(C(C)(C)C)cc2)CC1`, for which the signal change vs control minus 3*SD hit threshold (margin above threshold, higher = more increase) is -18%.
The result for `COc1ccccc1-n1c(CCC(=O)O)ccc1-c1ccccc1` reads -17.9%; that for `Cc1nnc(NC(=O)CN2CCN(Cc3ccc(F)cc3Cl)CC2)s1`, -35.7%.
The result for `C=CCN(CC=C)C(=S)NC(=O)c1ccc(-c2ccccc2)cc1` reads -9.3%.
Next, `O=C(NC(=S)Nc1cc(C(F)(F)F)ccc1Cl)c1ccccc1`: -22.9%.
For `Clc1ccc(Nc2nc3cccnc3s2)cc1`, the signal change vs control minus 3*SD hit threshold (margin above threshold, higher = more increase) was -29.8%.
Next, `COc1cc(C2NC(=O)NC(O)(C(F)(F)F)C2C(C)=O)cc(OC)c1OC` (stereo not given): -34.1%; `CCC(Cc1ccccc1)n1c(=S)[nH]c2ccccc2c1=O` (stereo not given): -32.2%; `Cc1cccc(C)c1NC(=S)NC(=O)c1ccc(Br)o1`: 18.7% (active).
On to `Oc1c(Cl)cc(Cl)cc1/C=N/c1nccs1`, for which the signal change vs control minus 3*SD hit threshold (margin above threshold, higher = more increase) was -6.3%.
With `COc1ccc(NC(=O)C(=O)NNC(=O)COc2ccc(OC)cc2)cc1`, the signal change vs control minus 3*SD hit threshold (margin above threshold, higher = more increase) was -38%.
Next, `O=C(O)c1cc(NN=C2c3ccccc3-c3ccccc32)ccc1Cl`: 3.2% (active); `O=C(CSc1nc(N2CCCCC2)nc(N2CCCCC2)n1)c1ccccc1`: -13.7%; `O=C(CSc1nc2cc(Cl)ccc2s1)c1cc2ccccc2o1`: -23%.
As to `C/C(CC(=O)Nc1ccccn1)=N\NC(=O)C(=O)Nc1cccc(Cl)c1C`, the signal change vs control minus 3*SD hit threshold (margin above threshold, higher = more increase) was -14.9%.
On to `CCC(C)(C)C1CCc2c(sc(NC(=O)c3ccccc3C(=O)O)c2C#N)C1` (stereo not given), for which the signal change vs control minus 3*SD hit threshold (margin above threshold, higher = more increase) is -7%.
The result for `COc1ccccc1C(=O)NNC(=O)C(=O)Nc1cccc(Cl)c1C` reads 55.6% (active).
As for `Cc1ccc2nc(NC(=S)NC(=O)c3cccs3)sc2c1`, the signal change vs control minus 3*SD hit threshold (margin above threshold, higher = more increase) was -3.1%.
In the case of `CNc1nc(N)nc(OC(C(F)(F)F)C(F)(F)F)n1`, the signal change vs control minus 3*SD hit threshold (margin above threshold, higher = more increase) was -25.1%.
As to `O=C(NC(=S)Nc1nc(-c2ccc(Br)cc2)cs1)c1ccco1`, the signal change vs control minus 3*SD hit threshold (margin above threshold, higher = more increase) was -20.8%.
Next, `CCOc1ccc(C(=O)Nc2ccccc2C(=O)O)cc1`: -21.4%; `COc1ccccc1NC(=O)C(=O)NNC(=O)COc1ccc2ccccc2c1`: 59.2% (active).
For `Cc1cccc(NC(=S)N/N=C2\CC(C)(C)Oc3ccc(O)cc32)c1`, the signal change vs control minus 3*SD hit threshold (margin above threshold, higher = more increase) is -19.7%.
The result for `COC(=O)c1sccc1NC(=S)NCc1ccc(Cl)cc1` reads -22.4%; that for `CCCCCCCC/C=C\CCCCCCCC(=O)O`, -20.7%.
Next, `Cc1ccc2[nH]c(C(=O)O)c(-c3ccccc3)c2c1`: -18.6%; `CCc1nnc(NC(=O)CSc2nc(-c3ccccc3)cc(-c3ccc(OC)cc3)c2C#N)s1`: -33.2%; `CC(=O)c1c(N)[nH]c(-c2ccccc2)nc1=S`: -6.7%.
Next, `CCCCCn1c(=S)[nH]c2ncccc2c1=O`: -0.3%.
In the case of `S=c1[nH]nc(Nc2ccc(Cl)cc2)s1`, the signal change vs control minus 3*SD hit threshold (margin above threshold, higher = more increase) was -36.9%.
The result for `CCOc1cc(/C=C2/C(=O)ON=C2C)ccc1O` reads -38.8%.
The result for `CCCCCN(C(=O)CCC(=O)OCC(=O)N(C)C1CCCCC1)c1c(N)n(CCCC)c(=O)[nH]c1=O` reads -20.9%.
Next, `C=CCn1c(=S)[nH]c2cc(-c3ccccc3)sc2c1=O`: -25.2%.
`COc1ccc(CCNS(=O)(=O)c2csc(C(N)=O)c2)cc1OC`: the signal change vs control minus 3*SD hit threshold (margin above threshold, higher = more increase) was -34.6%.
With `CC(=O)c1n[nH]nc1NC(=O)c1ccccc1`, the signal change vs control minus 3*SD hit threshold (margin above threshold, higher = more increase) is -17.2%.
Turning to `CCSc1nnc(NC(=O)Cn2cnc3c2c(=O)n(C)c(=O)n3C)s1`, the signal change vs control minus 3*SD hit threshold (margin above threshold, higher = more increase) is -29.2%.
Next, `O=c1c2cc(Br)ccc2nc(-c2cccc(C(F)(F)F)c2)n1O`: 69.7% (active).
Next, `COc1ccc(OCC(=O)NNC(=O)C(=O)Nc2ccc(C)cc2)cc1`: -35.4%; `CC(C)Oc1cc(S(=O)(=O)N2CCCCC2)ccc1N`: -27.8%; `C=CCN(CC=C)C(=S)NC(=O)/C=C/c1ccc(OC)cc1`: -19.8%.
The result for `CCOc1ccc(/C=C2\CCc3ccccc3C2=O)cc1` reads -33.6%; that for `COCCCn1c(=S)[nH]c2c(sc3ccccc32)c1=O`, -36.9%.
Consider `CCc1cccc(C)c1NC(=O)C1=C(C(=O)O)CCCC1`, for which the signal change vs control minus 3*SD hit threshold (margin above threshold, higher = more increase) is -33.6%.
As to `CC(=O)N1c2ccc(N=Cc3cc(Br)cc(Br)c3O)cc2CC1C` (stereo not given), the signal change vs control minus 3*SD hit threshold (margin above threshold, higher = more increase) is 1.6% (active).
Next, `CCC(C)c1ccccc1NC(=S)NC(=O)c1ccco1` (stereo not given): 40% (active); `CC12CCC(C/C1=N\N=C1\NC(=O)/C(=C\c3ccc(Cl)cc3)S1)C2(C)C` (stereo not given): -20.2%.
The result for `Cc1ccc(N=Cc2cc(Cl)cc(Cl)c2O)nc1` reads -26.6%.
The result for `CCOC(=O)C1C(c2ccccc2)C(C(=O)OCC)C1c1ccccc1` (stereo not given) reads -27.3%; that for `CC1Cc2ccccc2N1C(=S)NC(=O)c1cccc(Br)c1` (stereo not given), 48.8% (active).
As to `Cc1nnc(NC(=O)C2CCCN(S(=O)(=O)c3ccccc3C(F)(F)F)C2)s1` (stereo not given), the signal change vs control minus 3*SD hit threshold (margin above threshold, higher = more increase) is -12.2%.
For the molecule `CC(C)CN1C(=O)/C(=C/c2cccs2)NC1=S`, the signal change vs control minus 3*SD hit threshold (margin above threshold, higher = more increase) was 32% (active).
